# Screens deposited in PubChem by National Center for Advancing Translational Sciences (NCATS).
# In the library only some 19% were active in any assay of this set; here they are far more common.
# HT1080 IDH1KD tx – kills HT-1080 cells with IDH1 knockdown; HT-1080 IDH1 knockdown viability, ATP luminescence, 48 h; Potency, µM (titrated, usually from 46.1 µM), for the others: at the top dose activity, negative = toxicity, hits mostly cytotoxic; hit rate 2% among 360,000;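 note: 0% = DMSO wells and -100% = cell-free medium wells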
#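 Cytotoxicity counter-line: IDH1KD HT-1080, 48 h, CellTiter-Glo. Curves classed by r2, magnitude and activity.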
# KB-3-1 cytotox – kills parental KB-3-1 adenocarcinoma cells | KB-3-1 viability, CellTiter-Glo ATP luminescence, 72 h | Potency, µM (titrated, usually from 46.1 µM), usual class: cytotoxic | hit rate 1.4% among 400,000; note: nearly all actives have a fitted effect of over 60% in size
#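 Parental KB-3-1 viability, qHTS format: 72 h compound exposure, 37 °C; CellTiter-Glo; media-only wells and DMSO plates as controls; concentration-effect fits on corrected data.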
# KB-V1 MDR tox – KB-V1 MDR subline cytotoxicity; KB-V1 MDR cells viability, CellTiter-Glo, 72 h; Potency, µM (titrated, usually from 46.1 µM), hits mostly cytotoxic; hit rate 3.4% among 400,000; note: nearly all actives have a fitted effect of over 60% in size
#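 In this primary screen, KB-V1 cells overexpressing P-gp are incubated with library compounds (lowest to highest concentration) for 72 h at 37 degrees C before a luminescent ATP viability read.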
# DT40 TDP1 CPT – growth inhibition of DT40 Tdp1-/-;hTDP1 cells with camptothecin (screen for TDP1 inhibitors). hit rate 12% among 420,000. AID 686979. Potency, µM (series often up to 46.2 µM), for inactives: top-dose activity change, negative = growth inhibition, hits mostly inhibitors. chicken DT40 Tdp1-/-;hTDP1 cells + 20 nM CPT, ATP luminescence, 48 h; note: nearly all actives have a fitted effect of over 55% in size
#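 Cell growth measured by CellTiter-Glo luminescence after a minimum 48 h, 37 C compound exposure with 20 nM CPT in Tdp1-knockout DT40 cells stably expressing hTDP1, seeded 400/well; qHTS titration format.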
# TDP1 cell noCPT – qHTS for Inhibitors of human tyrosyl-DNA phosphodiesterase 1 (TDP1): qHTS in cells in absence of CPT; Potency, µM (doses to about 46.2 µM), inactives show at the top dose activity change, negative = growth inhibition, actives largely listed as inhibitors; AID 686978, 2013; hit rate 15% among 420,000; DT40 Tdp1-/- hTDP1 cells, no CPT, ATP luminescence, 48 h; note: nearly all actives have a fitted effect of over 55% in size
#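 A cellular qHTS used chicken DT40 cells lacking endogenous Tdp1 but carrying stably transfected human TDP1. Compounds were applied without camptothecin, and cell growth kinetics were judged by ATP-dependent luminescence after ≥48 hr.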
# HT1080-NT tox – kills 2HG-producing HT-1080-NT fibrosarcoma cells; HT-1080-NT fibrosarcoma viability, CellTiter-Glo ATP luminescence, 48 h; hit rate 1.6% among 360,000; Potency, µM (top dose mostly 46.1 µM), without a hit: at the highest dose activity, negative = less viability, most hits filed as cytotoxic;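 note: NT is the 2HG producing partner of a matched IDH1 knockdown line; 0% = DMSO-treated cells and -100% = media-only wells without cells; nearly all actives have a fitted effect of over 55% in size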
#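 Viability by CellTiter-Glo luminescence after 48 h compound exposure at 37C of HT-1080-NT cells (750/well, RPMI, 5% FBS). % activity scaled between DMSO wells and medium-only wells, then curve-fitted and categorized by curve class.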
# * hit, by the source's call; i = inactive; u = inconclusive; x = not tested or not shown; ! = not confirmed by another sample; [ ] = dose if it differs, or a comment. Calls come from the whole dose curve; as a rule, active = well fitted curve in the direction sought with a large enough effect; inconclusive = small, poorly fitted or top-dose-only effect, or another doubt; inactive = no such curve, though single readings can be large; an effect the other way counts as inactive or inconclusive. Unless noted, % is set by controls: 0 for no effect and ±100 for the full control effect; potency is the fitted concentration of half-maximal effect.
SMILES,HT1080 IDH1KD tx,KB-3-1 cytotox,KB-V1 MDR tox,DT40 TDP1 CPT,TDP1 cell noCPT,HT1080-NT tox
COc1cccc(NC(=O)c2ccc(NCCCN3CCC(C)CC3)c([N+](=O)[O-])c2)c1,u,i,i,u,16µM*,u
COc1ccc(F)cc1-c1cc(C(=O)NCc2ccccc2)[nH]n1,30%,i,i,-22%,u,0%
COc1ccc(C2c3c(ncn(CCN4CCOCC4)c3=N)Oc3ccc4ccccc4c32)cc1OC (configuration not stated),16µM*!,u,23µM*,u,u,u
CCn1c(SCc2ccc(F)cc2)nnc1C1CCN(S(=O)(=O)c2ccc(OC)cc2)CC1,-16%,i,i,u,16µM*,-6%
Cc1cc(C)n(-c2nnc3c4ccccc4n(C)c3n2)n1,u,i,i,-12%,u,u
Cn1cccc1C(=O)OCC(=O)N1CCc2ccccc2C1,-1%,i,u,0%,-3%,16%
COC(=O)c1c(NC(=O)COC(=O)c2ccc(C)s2)sc2c1CCCCC2,1%,i,i,-15%,u,6%
Cc1ccc(-c2noc(CN(C(=O)Cc3ccccc3)C(C)C)n2)cc1,-30%,i,23µM*,u,u,-16%
Cn1nc(C(C)(C)C)cc1NC(=O)Nc1cc(Cl)cc(Cl)c1,u,i,i,16µM*,u,16µM*
COc1ccc(OC)c(NS(=O)(=O)c2ccc3[nH]c(=O)[nH]c3c2)c1,-6%,u,i,-22%,u,-18%
O=C1NC(Cc2ccc(O)cc2)c2nc3cc(F)c(F)cc3c(=O)n2-c2cc3ccccc3cc21 (configuration not stated),18µM*,u,i,u,u,u
CCCOc1cccc(OCCSc2nc(C)cc(=O)[nH]2)c1,-29%,i,u,-16%,-18%,3%
Nc1ccn([C@@H]2O[C@H](CNCc3ccc(C#CCCO)cc3)[C@@H](O)[C@H]2O)c(=O)n1,-18%,i,i,-4%,u,0%
COc1ccc(CN(CCCN)c2ccc(Br)cn2)cc1,u,x,x,u,11µM*,u
NC(N)=N/N=C/c1ccc(Br)cc1,u,u,u,2.6µM*,4.1µM*,u
CCn1c(=O)cc(SCC(=O)NCc2ccc(Cl)cc2)c2ccccc21,x,i,i,10µM*,21µM*,x
CCOc1ccc(CCNC(=O)c2ccc3[nH]c(C)c(C)c3c2)cc1,x,i,i,u,21µM*,x
O=C(CCCC(=O)NN=Cc1ccccc1Cl)NN=Cc1ccccc1Cl,5%,i,i,16µM*,16µM*,3%
COc1ccc(/C=C/C(=O)Nc2ccc(N3CCOCC3)cc2)cc1,-10%,i,i,5%,u,10%
Cn1cccc1C(=O)N1CCC[C@@]2(CCN(c3ncccn3)C2)C1,x,x,x,5%,-4%,x
CC1(C)CC[C@]2(C(=O)O)CC[C@]3(C)C(=CCC4[C@@]5(C)CC[C@H](O)C(C)(C)C5[C@H](O)C[C@]43C)C2C1 (some centres not stated),x,x,x,3%,-20%,x
Cc1ccc(-c2nnc3n2N=C(c2ccc(Br)cc2)CS3)cc1,0%,i,i,23µM*,u,-9%
CCc1cccc(C)c1NC(=O)C1CC=CCC1C(=O)O (configuration not stated),-4%,i,i,u,21µM*,9%
COc1ccc(OC)c(-c2nnc3n(CCc4ccccc4)c(=O)c4ccccc4n23)c1,x,i,i,8.2µM*,16µM*,x
CC(C)CCn1c(=O)c2ccccc2n2c(CCC(=O)NCC3CCCO3)nnc12 (configuration not stated),22%,i,i,-21%,-2%,11%
SMILES,HT1080 IDH1KD tx,KB-3-1 cytotox,KB-V1 MDR tox,DT40 TDP1 CPT,TDP1 cell noCPT,HT1080-NT tox
COC(=O)c1[nH]c2ccc(Br)cc2c1NC(=O)CN1CCCc2ccccc21,u,i,i,21µM*,18µM*,-23%
CCOc1ccc(N/C=C/C(=O)c2ccc(OC)cc2)cc1,-1%,i,u,u,-19%,0%
Cc1ccc2c(=O)n3c(nc2c1)C(Cc1ccc(O)cc1)NC(=O)c1cccnc1-3 (configuration not stated),-2%,i,u,-5%,u,-1%
CCOC(=O)c1c(C)c(C(=O)NCc2ccc3c(c2)OCO3)c(C)n1C,-3%,i,18µM*,-10%,-19%,-2%
CCC(CC)c1nc(C#N)c(NCc2ccccc2)o1,u,15µM*,u,23µM*,21µM*,u
O=[N+]([O-])c1ccc(C=NNC(=S)NN=Cc2ccc([N+](=O)[O-])cc2)cc1,0%,i,i,u,-14%,0%
O=C(CSc1nnc(-c2ccccc2)o1)c1cccc([N+](=O)[O-])c1,x,i,i,-12%,u,x
COc1ccccc1NS(=O)(=O)c1cc(NC(=O)CNC(=O)c2ccccc2)ccc1C,0%,i,i,-25%,-21%,-3%
CCCCNC(=O)CO/N=C(\C)c1cc2ccccc2o1,5%,i,16µM*,u,u,5%
Cc1ccc(/C=C\c2nccc3c2[nH]c2ccccc23)cc1,u,i,i,u,u,-28%
CCCn1c(=O)c2ccccc2n2c(SCC(=O)NCc3cccs3)nnc12,4%,i,i,u,15µM*,2%
CC1C/C(=N\NC(=S)NCc2ccccc2)CC(C)(C)C1 (configuration not stated),2%,i,i,u,26µM*,10%
CCc1c(C)[nH]c2ccc(C)cc2c1=O,7%,i,i,u,u,14%
